According to PubChem BioAssay AID540336 (Broad Institute, 2011):
About 520 (0.16%) of roughly 330,000 compounds were called active. The entries come from a sample that favours actives as a whole. A number with no mark means an inactive call.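 Rule for the calls: active = inhibition of at least 50% in every replicate; inconclusive = best replicate reaches 50% inhibition but some replicates fall short; inactive = the rest.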

Each compound was assayed against Histone acetyltransferase RTT109 (Candida albicans (strain SC5314 / ATCC MYA-2876)) (UniProt Q5AAJ8) (assay: Rtt109-Vps75 histone acetyltransferase blockade – biochemical, ThioGlo CoA-SH fluorescence, plate reader, primary screen (AID 540336)). Details: purified Rtt109/Vps75, ThioGlo CoA-SH fluorescence, 4 h; at 34.9 µM; active compounds read high.
Histone acetyltransferase RTT109 (Candida albicans (strain SC5314 / ATCC MYA-2876)), sequence (Q5AAJ8 whole entry, looked up): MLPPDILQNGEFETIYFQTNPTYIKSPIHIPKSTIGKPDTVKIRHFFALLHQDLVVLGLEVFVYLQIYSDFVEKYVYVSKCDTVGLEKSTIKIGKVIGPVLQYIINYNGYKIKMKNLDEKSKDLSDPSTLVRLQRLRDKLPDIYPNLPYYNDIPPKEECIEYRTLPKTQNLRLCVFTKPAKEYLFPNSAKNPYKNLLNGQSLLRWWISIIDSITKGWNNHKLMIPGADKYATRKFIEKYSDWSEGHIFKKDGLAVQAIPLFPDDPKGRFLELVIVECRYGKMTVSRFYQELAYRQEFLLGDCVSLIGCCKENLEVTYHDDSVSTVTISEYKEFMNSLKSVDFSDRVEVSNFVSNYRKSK
COc1ccc(-c2ccc3c(c2)[C@@H]2C[C@H](N(C)S(=O)(=O)c4ccccc4)[C@H]([C@H](C)O)C(=O)N2CC3)cc1 gave an inhibition of -7.44%.
For C[C@H](O)[C@@H]1C(=O)N2CCc3ccc(N4CCOCC4)cc3[C@@H]2C[C@@H]1N(C)C(=O)C(C)(C)C, the inhibition was 0.072%.
For Cc1ccc(S(=O)(=O)n2oc(=O)c(C3CCCCC3)c2N)cc1, the inhibition was 0.705%.
Cc1ccc(C(=O)CSc2ccccc2C(=O)O)cc1 gave an inhibition of -2.24%.
CCN(Cc1cc2cc(C)ccc2[nH]c1=O)S(=O)(=O)c1ccccc1 was tested, and the inhibition was 6.13%.
In the case of O=C(CC(=O)c1cccnc1)c1ccccc1, the inhibition is reported as 5.8%.
Compound CCNC(=S)NCC has an inhibition of 3.05%.
Compound FC(F)(F)c1ccc(-c2cccc3c2C2CC3CCN2Cc2ccccc2)cc1 (stereo unspecified) has an inhibition of -0.156%.
Work on CC/C(=C\c1ccc(Cl)cc1)c1ccncc1 yielded an inhibition of -6.6%.
For O=C(O)C(=Cc1ccccc1[N+](=O)[O-])c1ccccc1, the inhibition was -1.92%.
For Oc1c(C(c2ccccn2)N2CCOCC2)ccc2cccnc12 (stereo unspecified), the inhibition was 51.7% (active).
FC(F)(F)C1CCCN(c2nsc3ccccc23)C1 (stereo unspecified) was tested, and the inhibition was 129% (active).
CC(C)C[C@H]1CN([C@@H](CC(C)C)CN2CCC[C@@H]2CN2C(=O)C(=O)NC[C@@H]2Cc2ccccc2)C(=O)C(=O)N1CCc1ccccc1 gave an inhibition of 3.1%.
COc1ccc(CNCCCn2cnc3c(OCc4ccccc4)ncnc32)cc1 was tested, and the inhibition was -0.493%.
For CNc1nc(=O)n(C2CCCO2)cc1C (stereo unspecified), the inhibition was 12.5%.
O=C(Nc1ccc2c(c1)OCCO2)C1CCCN(c2ncccn2)C1 (stereo unspecified) showed an inhibition of -8.66%.
In the case of COc1cc(C(=O)N2CCN(S(=O)(=O)c3ccc(C(C)C)cc3)CC2)ccc1OCC(=O)N1CCOCC1, the inhibition is reported as -4.48%.
COc1ccc(S(=O)(=O)NC(C)C(=O)Nc2cccc([N+](=O)[O-])c2)cc1 (stereo unspecified) showed an inhibition of -0.177%.
CCN(CC)CCCC(C)n1c2nc(=O)[nH]c(=O)c-2nc2cc(Cl)ccc21 (stereo unspecified) showed an inhibition of 1.9%.
COc1ccccc1NC(=S)NC(=O)C(C)C was tested, and the inhibition was -8.37%.
O=C(O)c1ccc(Cn2cnc3c(=S)nc[nH]c32)cc1 was tested, and the inhibition was 0.573%.
CC(=O)N(c1ccc2oc(=O)sc2c1)S(=O)(=O)c1ccc(C)cc1 was tested, and the inhibition was 134% (active).
With O=C(O)/C=C\C(=O)Nc1ccc(OCc2ccccc2)cc1 the inhibition was 3.12%.
With COC(=O)c1c(NC(=O)C2CC(C)=C(C)CC2C(=O)O)sc2c1CCCCC2 (stereo unspecified) the inhibition was 56.5% (active).
For Cc1nn(-c2ccc(F)cc2)c(Cl)c1/C=C(/CCC(=O)O)c1nc2ccccc2s1, the inhibition was 3.42%.
Compound COc1ccc(Cn2cc(CN3CCS(=O)(=O)N(Cc4ccc(-c5cccc(Cl)c5)cc4)C(C)C3=O)nn2)cc1 (stereo unspecified) has an inhibition of 11.2%.
Work on COc1ccc(CC(=O)NC(C)c2ccc(Cl)c(Cl)c2)cc1S(=O)(=O)N1CCOCC1 (stereo unspecified) yielded an inhibition of -2.98%.
In the case of CN(CCc1ccccc1)C(=O)c1cccc(NC(=O)Cc2cccc(NC(=O)C3CCCN(C(=O)CCc4ccccc4)C3)c2)c1 (stereo unspecified), the inhibition is reported as 10.3%.
COc1cccc2sc(N(CCCN(C)C)C(=O)CCS(=O)(=O)c3ccccc3)nc12 was tested, and the inhibition was 83.9% (active).
Compound COc1cc(OC)c(C(=O)NNC(=O)c2ccc(NS(=O)(=O)c3cccs3)cc2)cc1OC has an inhibition of -0.841%.
C=CCn1c(=O)n(C)c2c(=O)n(C)c(=O)n(C)c21 was tested, and the inhibition was 1.91%.
O=C1C=C(NS(=O)(=O)c2ccccc2)C(=O)c2ccccc21 showed an inhibition of -1.13%.
In the case of COc1ccc(C(CNC(=O)c2cc(S(=O)(=O)Nc3cccc(C)c3)ccc2C)N2CCCC2)cc1 (stereo unspecified), the inhibition is reported as 22.1%.
Work on O=c1nc(NO)ccn1C1CCCO1 (stereo unspecified) yielded an inhibition of -2.47%.
Work on O=[N+]([O-])c1ccc(NS(=O)(=O)c2ccccc2)c(Cl)c1 yielded an inhibition of -7.39%.
OCCN1CCN(CCO)C1=S was tested, and the inhibition was -2.55%.
Compound COc1ccc(CCNC(=O)c2ccc(NC(=O)CC3SC(N4CCCCC4)=NC3=O)cc2)cc1OC (stereo unspecified) has an inhibition of 9.04%.
For CC(C)c1cc(CN2CCOCC2)cc(C(C)C)c1O, the inhibition was -6.21%.
For O=C1c2ccccc2C(=O)C1C(=O)C1CC1, the inhibition was 0.0105%.
In the case of COc1ccc(CCC(=O)Nc2ccc(Cl)c(S(=O)(=O)N3CCOCC3)c2)cc1OC, the inhibition is reported as 4.5%.
For CSc1ccc(NC(=O)/C=C/C(=O)O)cc1, the inhibition was 63.6% (active).
For COc1ccc2c(c1)C(=O)CC(c1ccccc1)O2 (stereo unspecified), the inhibition was -1.45%.
Work on Cc1ccc(Cn2c(C)c3cnn(CC(=O)NCCN4CCOCC4)c(=O)c3c2C)cc1 yielded an inhibition of 4.07%.
CCOc1ccc(-n2c(SCC(=O)OC)nc3sc4c(c3c2=O)CCN(C)C4)cc1 was tested, and the inhibition was -6.79%.
For O=C(Nc1ccccc1Cl)c1ccccc1S(=O)(=O)c1ccccc1[N+](=O)[O-], the inhibition was 22.9%.
For O=C(O)c1ccc([N+](=O)[O-])cc1Sc1ccsc1, the inhibition was -13.5%.
O=C1NCC(Nc2ccccc2)C(=O)N1 (stereo unspecified) showed an inhibition of -4.85%.
With O=C(O)c1ccc(S(=O)(=O)c2ccccc2)s1 the inhibition was -2.02%.
Compound O=C(Nc1ccc(-c2csc(Nc3cccc(C(F)(F)F)c3)n2)cc1)c1cccc(C(F)(F)F)c1 has an inhibition of -6.03%.
For CC1=NN(/C(=N\c2nnc(C)s2)Nc2ccccc2)[C@H](c2ccc(C)cc2)S1, the inhibition was -10.9%.
For CCOC(=O)C1CCCN(C(=O)C2CCN(S(=O)(=O)c3ccc(Cl)c(C(F)(F)F)c3)CC2)C1 (stereo unspecified), the inhibition was 10.8%.
CN(C(=O)CN1C(=O)/C(=C/c2ccc(Cl)cc2)SC1=S)C1CCS(=O)(=O)C1 (stereo unspecified) showed an inhibition of -24.5%.
CC(=O)Nc1c2c(nn1-c1cccc(C)c1)CSC2 showed an inhibition of -4.46%.
With C=CCN1C=C(C(=O)c2ccccc2)C(=O)CC1 the inhibition was 9.46%.
In the case of O=C(NCC(=O)N1CCCC(C(F)(F)F)C1)c1ccccc1F (stereo unspecified), the inhibition is reported as -12.6%.
Work on CCOC(=O)c1ccccc1NC(=O)CSc1nc2c(sc(=S)n2CC)c(=O)[nH]1 yielded an inhibition of 12.6%.
COc1ccc(C(=O)N(C)Cc2ccc(OC)c(OC)c2OC)cc1S(=O)(=O)N1CCOCC1 showed an inhibition of 1.9%.
COc1ccc(CCNC(=O)COC(=O)c2cnc(Cl)c(Cl)c2)cc1 gave an inhibition of 9.18%.
Compound Oc1c(CN2CCCC2)cc(COCc2ccccc2)c2cccnc12 has an inhibition of -7.26%.
With S=C(Nc1ccccc1)Nc1ccc2ccccc2c1 the inhibition was 0.68%.
With Cn1cc(C2OC(=O)c3ccccc32)c2ccccc21 (stereo unspecified) the inhibition was 0.802%.
CC(NC(=O)c1ccccc1)C(=O)OCC(=O)Nc1cccc(S(=O)(=O)N2CCCC2)c1 (stereo unspecified) was tested, and the inhibition was 9.23%.
CCC(C)C1(C2CCCC2)NC(=O)NC1=O (stereo unspecified) was tested, and the inhibition was -0.893%.
In the case of CC(C(=O)Nc1ccc(O)c(C(=O)O)c1)N1C(=O)/C(=C/c2cccs2)SC1=S (stereo unspecified), the inhibition is reported as 81.1% (active).
CC(=O)Nc1cccc(-c2csc(Nc3cccc(C)n3)n2)c1 was tested, and the inhibition was 65% (active).
In the case of CCN(CC(=O)Nc1c(F)cccc1F)C(=O)Cc1cccs1, the inhibition is reported as -5.91%.
For Cc1cc(C)nc(N2CCC(C(=O)Nc3ccc4c(c3)OCCO4)CC2)n1, the inhibition was 54.4% (active).
In the case of C=CCOC(=O)N1CCC2CC1c1cc(-c3ccc(OC)cc3)ccc12 (stereo unspecified), the inhibition is reported as -3.1%.
In the case of O=C(OC12CC3CC(CC(C3)C1)C2)c1ccc(NCc2cc(O)ccc2O)cc1, the inhibition is reported as -1.56%.
Work on CC(C)(C)c1nnc2sc(SCC(O)=C(C#N)c3nc4ccccc4[nH]3)nn2c1=O yielded an inhibition of -1.69%.
CC(C)C(=O)Nc1c2c(nn1-c1ccccc1)CSC2 was tested, and the inhibition was 2.65%.
In the case of CCSc1nc2sc3c(c2c(=O)n1-c1ccc(C)cc1)CCN(C)C3, the inhibition is reported as 8.04%.
For O=C(Nc1ccccc1)Oc1cccc2cccnc12, the inhibition was 1.03%.
Work on COC(=O)c1c(C)oc2ccc(N(C(=O)Oc3ccccc3)S(=O)(=O)c3ccccc3)cc12 yielded an inhibition of 0.88%.
In the case of CC1C(C)N(C(=O)CCl)c2ccccc2N1C(=O)CCl (stereo unspecified), the inhibition is reported as -6.55%.
COc1cccc(CNC(=O)CCCC(=O)Nc2cccc([N+](=O)[O-])c2)c1 gave an inhibition of -7.21%.
With O=C(CNC(=O)c1ccccc1F)OCC(=O)c1c[nH]c2ccccc12 the inhibition was 3.64%.
Compound COc1ccccc1NC(=O)C[n+]1ccccc1 has an inhibition of -9.21%.
For NC(=O)c1ncn([C@@H]2O[C@H](CNCc3cnc(N4CCOCC4)s3)[C@@H](O)[C@H]2O)n1, the inhibition was 0.868%.
In the case of COc1ccc(/C=C/C(=O)OCC(=O)N2CCN(S(=O)(=O)c3ccc(C)cc3C)CC2)cc1OC, the inhibition is reported as -12.4%.
In the case of COc1ccc(-n2nc3c(c2NC(=O)c2ccc(N4C(=O)CCC4=O)cc2)CSC3)cc1, the inhibition is reported as 57.3% (active).
With C[N+]1(CC(O)COc2ccccc2)CCN(C(=O)c2ccc([N+](=O)[O-])cc2)CC1 (stereo unspecified) the inhibition was 52.5% (active).
Cc1c[n+]([O-])ccc1[N+](=O)[O-] showed an inhibition of -8.76%.
For CCOc1cc(C=NNC(=O)CCCC(=O)NN=Cc2ccc(O)c(OCC)c2)ccc1O, the inhibition was 3.06%.
O=C(Nc1c(Br)cc2c(c1Br)Cc1cc([N+](=O)[O-])ccc1-2)C(Cl)Cl gave an inhibition of -4.04%.
For COc1ccccc1NC(=O)CSc1nc2sc3c(c2c(=O)n1-c1ccccc1)CCN(C)C3, the inhibition was 59.4% (active).
Cc1ccc(C(C[N+](=O)[O-])c2c(C)cc3ccccn23)cc1 (stereo unspecified) was tested, and the inhibition was 2.3%.
CCOc1ccc(-n2c(SCC(=O)Nc3ccc(OC)cc3)nc3sc4c(c3c2=O)CCN(C)C4)cc1 gave an inhibition of 11.2%.
O=[N+]([O-])c1cc2ccccc2nc1-c1ccccc1 showed an inhibition of 2.85%.
In the case of Cc1ccc(C(=O)CNc2ccc(F)cc2)cc1, the inhibition is reported as -2.53%.
In the case of CCCCC(=O)NC(c1ccc(OC)c(OC)c1)c1ccc2cccnc2c1O (stereo unspecified), the inhibition is reported as -3.23%.
